For 9 molecules, Potency and outcome results are on record in PubChem BioAssay (Tox21).

SMILES strings stand for the structures. Several values for one entry are separate records, joined by “and”; a condition that tells them apart may be missing. Equal entries are not always repeated. Records with an inconclusive call do not appear. The source holds several records for some structures; these can differ, active in one and inactive in another. Activity calls are given as the source filed them. Unless noted, calls come from the whole dose curve.

The nature of experiment [1]: qHTS assay to identify small molecule antagonists of the sonic hedgehog signaling (Shh) pathway (AID 1259369). Note: nearly all actives have a fitted effect of over 45% in size. Note: potency is the fitted concentration of half-maximal effect. Conditions: NIH/3T3 Gli1-Luc reporter, Shh antagonist, luminescence 24 h; series mostly up to 92.4 µM. Summed up:
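Inhibition of Shh signalling is measured as reduced Gli1-response-element firefly luciferase output in an NIH/3T3-derived stable reporter clone stimulated with conditioned medium for 24hr.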

A short description of experiment [2]: qHTS assay to identify small molecule agonists of the estrogen receptor beta (ER-beta) signaling pathway - cell viability counter screen (AID 1259380; active = well fitted curve in the direction sought with a large enough effect in the repeat runs; an effect the other way counts as inactive or inconclusive; note: nearly all actives have a fitted effect of over 30% in size; note: potency is the fitted concentration of half-maximal effect). As to conditions: ER-beta-bla HEK293T viability, CellTiter-Glo luminescence, 16 h; series mostly up to 92.4 µM. A digest of the protocol:
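Same-well viability counter screen. Cells: ER-beta-UAS-bla HEK293T, plated 6 hr before compound, in 2% charcoal-stripped FBS. Compound exposure 16 hr, 37C; viability by CellTiter-Glo luminescence after 30 min at room temperature.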
(In qHTS, concentration-response curves come from the screen itself.)

Experiment [3] concerns the target Androgen receptor (Homo sapiens) (UniProt P10275). In words: qHTS assay to identify small molecule agonists of the androgen receptor (AR) signaling pathway in the presence of an antagonist (AID 1259381). Note: nearly all actives have a fitted effect of over 15% in size. Conditions: MDA-kb2 MMTV-luciferase, AR agonist + nilutamide, 16 h; series mostly up to 92.4 µM. A digest of the protocol:
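Cells are MDA-kb2 (human breast carcinoma, MMTV-luc, AR/GR responsive). Nilutamide is present at 3.0uM final throughout; compounds are added at 15 concentrations and incubated 16hr at 37C before ONE-Glo luminescence detection.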

The nature of experiment [4]: qHTS assay to identify small molecule antagonists of the estrogen receptor beta (ER-beta) signaling pathway - cell viability counter screen (AID 1259382; active = well fitted curve in the direction sought with a large enough effect in the repeat runs; an effect the other way counts as inactive or inconclusive; note: nearly all actives have a fitted effect of over 55% in size; note: potency is the fitted concentration of half-maximal effect). As to conditions: ER-beta-UAS-bla HEK293T viability, CellTiter-Glo luminescence, 16 h; series mostly up to 92.4 µM. A digest of the protocol: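 Following a 6 hr plating period, HEK293T cells carrying a UAS-driven beta-lactamase reporter under ER-beta control received compounds and 1nM E2 (final). After 16 hr at 37C and 2 hr substrate loading, CellTiter-Glo luminescence indicated viability.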

Experiment [5] has as its target Estrogen receptor (Homo sapiens) (UniProt P03372). In words: qHTS assay to identify small molecule agonists of the estrogen receptor alpha (ER-alpha) signaling pathway in the presence of an antagonist (AID 1259383). Note: top concentration of the series differs between compounds; nearly all actives have a fitted effect of over 15% in size. As to conditions: VM7Luc4E2 cells, ERE-luciferase, +ICI-182,780, 22 h; series mostly up to 92.4 µM. A digest of the protocol: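 Cells are hormone-deprived for 5 days (charcoal-stripped FBS, no phenol red), plated for 24hr, spiked with 10.0nM ICI-182,780, then dosed at 15 concentrations. After 22hr at 37C, ONE-Glo luminescence reports ERE-luciferase activity.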

Experiment [6] in a line: qHTS assay to identify small molecule agonists or antagonists of the thyroid stimulating hormone receptor (TSHR) signaling pathway - wild type cell line counter screen (AID 1259384). As to conditions: HEK293 wild type, cAMP HTRF counter-screen, stronger effect = higher value; series mostly up to 92.4 µM. A digest of the protocol: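 Wild-type Hek293 cells, 800/well, 18 h at 37C, then compound with Ro20-1724 for 30 min RT. cAMP by HTRF (cAMP-d2/anti-cAMP cryptate), 1 h RT, fluorescence read. 15 concentrations, triplicates.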

Experiment [7] has as its target Thyrotropin receptor (Homo sapiens) (UniProt P16473). In words: qHTS assay to identify small molecule antagonists of the thyroid stimulating hormone receptor (TSHR) signaling pathway (AID 1259385). Note: nearly all actives have a fitted effect of over 20% in size. Conditions: TSHR-HEK293 cAMP HTRF, TSH-stimulated antagonist mode; series mostly up to 92.4 µM. A digest of the protocol:
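TSHR-HEK293 cells (800/well) plated 18 h, then compounds with Ro20-1724 and TSH at 1.5 ng/mL final, 30 min at room temperature. cAMP quantified by HTRF (cAMP-d2/anti-cAMP-cryptate, 1 h); 15 concentrations in triplicate.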

Experiment [8] can be described thus: qHTS assay to identify small molecule antagonists of the progesterone receptor (PR) signaling pathway - cell viability counter screen (AID 1346798; active = well fitted curve in the direction sought with a large enough effect in the repeat runs; an effect the other way counts as inactive or inconclusive; note: nearly all actives have a fitted effect of over 50% in size; note: potency is the fitted concentration of half-maximal effect). As to conditions: PR-UAS-bla HEK293T viability, CellTiter-Glo luminescence, 16 h; series mostly up to 92.4 µM. A digest of the protocol: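 Cytotoxicity read as CellTiter-Glo luminescence (30 min, room temperature) in the same wells as the beta-lactamase readout. HEK293T PR-UAS-bla cells in charcoal-stripped 2% FBS received compound and R5020, then 16 h at 37C, 5% CO2.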

Experiment [9] is described as follows: qHTS assay to identify small molecule agonists of the progesterone receptor (PR) signaling pathway - cell viability counter screen (AID 1346799). Note: nearly all actives have a fitted effect of over 45% in size. Note: potency is the fitted concentration of half-maximal effect. As to conditions: PR-UAS-bla HEK293T viability, CellTiter-Glo luminescence, 16 h; series mostly up to 92.4 µM. A digest of the protocol: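 Cytotoxicity measured by CellTiter-Glo luminescence (30 min, RT) in the same wells as the PR beta-lactamase agonist read. Those HEK293T cells had 16 h compound treatment at 37 C in 2% charcoal-stripped FBS medium.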

Experiment [10] in a line: qHTS assay to identify small molecule agonists of the TGF-beta/Smad signaling pathway - cell viability counter screen (AID 1346829; active = well fitted curve in the direction sought with a large enough effect in the repeat runs; an effect the other way counts as inactive or inconclusive; note: nearly all actives have a fitted effect of over 45% in size; note: potency is the fitted concentration of half-maximal effect). As to conditions: SBE-bla HEK293T viability, CellTiter-Glo luminescence, 5 h; series mostly up to 76.8 µM. Summed up: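 Luminescence from CellTiter-Glo, read after a 30 min room-temperature incubation, gives cell viability of SBE-bla HEK 293T cells treated 5 hr with compounds at 37 C.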

The target of experiment [11] is Thyrotropin-releasing hormone receptor (Homo sapiens) (UniProt P34981). In words: qHTS assay to identify small molecule antagonists of the thyrotropin-releasing hormone receptor (TRHR) signaling pathway (AID 1346877; active = well fitted inhibition curve with a large enough effect in the repeat runs, not every such curve was filed as active; note: potency is the fitted concentration of half-maximal effect). Conditions: TRHR-HEK293, TRH-induced calcium fluorescence, antagonist mode; series mostly up to 51.3 µM. Summed up: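 Cells (TRHR-HEK293) are plated and kept 18 h at 37 °C/5% CO2. A calcium-sensitive dye is added for 2 h, compound follows for 5 min at room temperature, and TRH is then given at 1 nM final.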
Chain of Thyrotropin-releasing hormone receptor (Homo sapiens) (P34981 whole entry, looked up): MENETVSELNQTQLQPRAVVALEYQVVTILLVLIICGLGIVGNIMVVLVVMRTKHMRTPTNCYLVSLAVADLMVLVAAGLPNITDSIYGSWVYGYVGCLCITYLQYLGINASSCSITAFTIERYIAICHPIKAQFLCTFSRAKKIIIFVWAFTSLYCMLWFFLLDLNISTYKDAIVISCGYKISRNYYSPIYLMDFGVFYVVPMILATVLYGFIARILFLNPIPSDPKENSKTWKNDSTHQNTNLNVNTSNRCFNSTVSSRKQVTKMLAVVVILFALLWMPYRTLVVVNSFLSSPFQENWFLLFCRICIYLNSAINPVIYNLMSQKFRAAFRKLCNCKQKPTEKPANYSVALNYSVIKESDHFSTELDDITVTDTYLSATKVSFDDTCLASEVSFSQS

The nature of experiment [12]: qHTS assay to identify small molecule agonists of the androgen receptor (AR) signaling pathway in the presence of an antagonist - cell viability counter screen (AID 1259379; active = well fitted curve in the direction sought with a large enough effect in the repeat runs; an effect the other way counts as inactive or inconclusive; note: nearly all actives have a fitted effect of over 25% in size; note: potency is the fitted concentration of half-maximal effect). As to conditions: MDA-kb2 viability, CellTiter-Fluor, 16 h; series mostly up to 92.4 µM. Summed up: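 Fluorescence from CellTiter-Fluor, added after 15 hr and read 1 hr later, gave cell viability. Cells were MDA-kb2 exposed to compounds (15 concentrations) in the presence of 3.0uM nilutamide at 37C, 0% CO2.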

A short description of experiment [13]: qHTS assay to identify small molecule agonists of the estrogen receptor alpha (ER-alpha) signaling pathway in the presence of an antagonist - cell viability counter screen (AID 1259386; active = well fitted curve in the direction sought with a large enough effect in the repeat runs; an effect the other way counts as inactive or inconclusive; note: nearly all actives have a fitted effect of over 30% in size; note: potency is the fitted concentration of half-maximal effect). Conditions: VM7Luc4E2 viability, CellTiter-Fluor fluorescence, 22 h; series mostly up to 92.4 µM. A digest of the protocol: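 Cells are starved of estrogens for 5 days in charcoal-stripped serum, seeded for 24hr and co-treated with ICI-182,780 (10.0nM final) and test compounds. After 22hr at 37C, viability is read as CellTiter-Fluor fluorescence.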

Experiment [14] has as its target Progesterone receptor (Homo sapiens) (UniProt P06401). In words: qHTS assay to identify small molecule agonists of the progesterone receptor (PR) signaling pathway (AID 1346784). Note: nearly all actives have a fitted effect of over 30% in size. Conditions: PR-UAS-bla HEK293T, beta-lactamase FRET ratio, 16 h; series mostly up to 92.4 µM. A digest of the protocol:
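Agonist qHTS: compounds pinned onto 3,000 PR-UAS-bla HEK 293T cells per well in charcoal-stripped serum medium, 16hr at 37C, then beta-lactamase activity measured by LiveBLAzer FRET fluorescence after 2 hours at room temperature.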

The nature of experiment [15]: qHTS assay to identify small molecule agonists of the TGF-beta/Smad signaling pathway (AID 1346859; active = well fitted activation curve with a large enough effect in the signal ratio in the repeat runs, not every such curve was filed as active; the % refers to the signal ratio). As to conditions: SBE-bla HEK293T, TGF-beta/Smad beta-lactamase reporter, 5 h; series mostly up to 76.8 µM. Summed up:
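Fluorescence (ex 405 nm; em 460 and 530 nm) was read 2 h after LiveBLAzer FRET substrate at RT. The preceding compound treatment of overnight-plated SBE-bla HEK293T cells lasted 5 h at 37 C.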

Experiment [16] deals with Thyrotropin-releasing hormone receptor (Homo sapiens) (UniProt P34981). In words: qHTS assay to identify small molecule agonists of the thyrotropin-releasing hormone receptor (TRHR) signaling pathway (AID 1346891). Note: potency is the fitted concentration of half-maximal effect. Conditions: TRHR-HEK293 calcium fluorescence, agonist mode; series mostly up to 57.6 µM. Summed up: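 Agonist-mode intracellular calcium readout: kinetic fluorescence over 3 min at 1 s intervals after compound addition to TRHR-HEK293 cells (18 h seeded, 2 h dye-loaded at 37 C). Fifteen concentrations, triplicates.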

In experiment [17] the target is Progesterone receptor (Homo sapiens) (UniProt P06401). In words: qHTS assay to identify small molecule antagonists of the progesterone receptor (PR) signaling pathway (AID 1346795; active = well fitted inhibition curve with a large enough effect in the signal ratio in the repeat runs, not every such curve was filed as active; the % refers to the signal ratio). As to conditions: PR-UAS-bla HEK293T, beta-lactamase FRET ratio, 16 h; series mostly up to 92.4 µM. Summed up: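 Antagonist mode with agonist R5020 at 1 nM final and 16 hr incubation at 37C. Reporter was beta-lactamase driven by UAS in HEK293T (PR-UAS-bla), 2% charcoal-stripped serum; signal from LiveBLAzer FRET substrate, 2 hr at room temperature.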
Chain of Progesterone receptor (Homo sapiens) (P06401 whole entry, looked up): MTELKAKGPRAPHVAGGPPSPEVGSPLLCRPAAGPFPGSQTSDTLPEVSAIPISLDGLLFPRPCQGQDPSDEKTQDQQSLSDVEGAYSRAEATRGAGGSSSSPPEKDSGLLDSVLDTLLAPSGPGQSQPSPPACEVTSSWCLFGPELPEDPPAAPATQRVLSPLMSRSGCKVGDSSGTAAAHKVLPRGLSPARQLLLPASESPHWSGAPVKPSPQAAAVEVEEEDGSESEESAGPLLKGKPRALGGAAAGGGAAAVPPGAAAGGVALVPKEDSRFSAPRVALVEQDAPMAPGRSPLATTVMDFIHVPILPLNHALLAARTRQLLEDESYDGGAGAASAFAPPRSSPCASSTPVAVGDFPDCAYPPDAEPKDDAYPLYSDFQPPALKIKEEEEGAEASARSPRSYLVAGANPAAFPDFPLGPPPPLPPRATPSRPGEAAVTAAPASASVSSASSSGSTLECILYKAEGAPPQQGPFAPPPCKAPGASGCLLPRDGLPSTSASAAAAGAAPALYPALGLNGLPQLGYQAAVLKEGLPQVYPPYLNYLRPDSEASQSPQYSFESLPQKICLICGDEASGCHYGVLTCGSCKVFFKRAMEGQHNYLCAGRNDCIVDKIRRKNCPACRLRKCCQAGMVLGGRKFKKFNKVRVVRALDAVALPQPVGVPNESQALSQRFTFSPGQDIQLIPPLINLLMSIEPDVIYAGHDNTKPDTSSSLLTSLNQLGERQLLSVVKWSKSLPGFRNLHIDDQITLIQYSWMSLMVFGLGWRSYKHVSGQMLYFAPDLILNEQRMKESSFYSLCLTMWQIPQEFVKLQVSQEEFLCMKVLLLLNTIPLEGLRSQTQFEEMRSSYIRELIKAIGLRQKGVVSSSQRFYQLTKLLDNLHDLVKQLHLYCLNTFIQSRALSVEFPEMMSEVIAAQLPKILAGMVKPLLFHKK

Experiment [18] can be described thus: qHTS assay to identify small molecule antagonists of the TGF-beta/Smad signaling pathway - cell viability counter screen (AID 1346824; active = well fitted curve in the direction sought with a large enough effect in the repeat runs; an effect the other way counts as inactive or inconclusive; note: nearly all actives have a fitted effect of over 50% in size). As to conditions: SBE-bla HEK293T viability, CellTiter-Glo luminescence; series mostly up to 76.8 µM. Summed up:
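SBE-bla HEK 293T cells, incubated overnight, then compound plus 0.25 ng/mL TGF-beta1 (stock added) for 5 hr at 37 C. Viability was read in the same wells by CellTiter-Glo luminescence after 30 min at room temperature.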

Chain of Thyrotropin receptor (Homo sapiens) (P16473 whole entry, looked up): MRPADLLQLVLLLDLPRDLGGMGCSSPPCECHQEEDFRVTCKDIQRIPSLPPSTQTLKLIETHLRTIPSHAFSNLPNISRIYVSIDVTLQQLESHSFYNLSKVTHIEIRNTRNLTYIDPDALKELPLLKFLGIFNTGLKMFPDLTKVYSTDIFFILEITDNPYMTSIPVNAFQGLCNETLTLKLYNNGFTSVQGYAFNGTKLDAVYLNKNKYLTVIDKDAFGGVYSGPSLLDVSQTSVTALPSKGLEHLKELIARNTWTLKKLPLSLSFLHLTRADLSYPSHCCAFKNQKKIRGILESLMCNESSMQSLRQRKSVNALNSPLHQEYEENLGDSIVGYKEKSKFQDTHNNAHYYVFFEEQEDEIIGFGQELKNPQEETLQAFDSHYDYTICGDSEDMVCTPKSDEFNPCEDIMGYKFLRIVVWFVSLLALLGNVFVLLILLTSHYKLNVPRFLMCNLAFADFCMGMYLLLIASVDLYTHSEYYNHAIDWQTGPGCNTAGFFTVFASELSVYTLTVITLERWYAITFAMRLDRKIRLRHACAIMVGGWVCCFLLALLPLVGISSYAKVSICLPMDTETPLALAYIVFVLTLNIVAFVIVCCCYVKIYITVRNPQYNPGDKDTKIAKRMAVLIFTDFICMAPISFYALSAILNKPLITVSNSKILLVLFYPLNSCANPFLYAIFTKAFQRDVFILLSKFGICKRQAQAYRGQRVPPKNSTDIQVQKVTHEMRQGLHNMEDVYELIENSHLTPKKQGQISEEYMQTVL
Chain of Androgen receptor (Homo sapiens) (P10275 whole entry, looked up): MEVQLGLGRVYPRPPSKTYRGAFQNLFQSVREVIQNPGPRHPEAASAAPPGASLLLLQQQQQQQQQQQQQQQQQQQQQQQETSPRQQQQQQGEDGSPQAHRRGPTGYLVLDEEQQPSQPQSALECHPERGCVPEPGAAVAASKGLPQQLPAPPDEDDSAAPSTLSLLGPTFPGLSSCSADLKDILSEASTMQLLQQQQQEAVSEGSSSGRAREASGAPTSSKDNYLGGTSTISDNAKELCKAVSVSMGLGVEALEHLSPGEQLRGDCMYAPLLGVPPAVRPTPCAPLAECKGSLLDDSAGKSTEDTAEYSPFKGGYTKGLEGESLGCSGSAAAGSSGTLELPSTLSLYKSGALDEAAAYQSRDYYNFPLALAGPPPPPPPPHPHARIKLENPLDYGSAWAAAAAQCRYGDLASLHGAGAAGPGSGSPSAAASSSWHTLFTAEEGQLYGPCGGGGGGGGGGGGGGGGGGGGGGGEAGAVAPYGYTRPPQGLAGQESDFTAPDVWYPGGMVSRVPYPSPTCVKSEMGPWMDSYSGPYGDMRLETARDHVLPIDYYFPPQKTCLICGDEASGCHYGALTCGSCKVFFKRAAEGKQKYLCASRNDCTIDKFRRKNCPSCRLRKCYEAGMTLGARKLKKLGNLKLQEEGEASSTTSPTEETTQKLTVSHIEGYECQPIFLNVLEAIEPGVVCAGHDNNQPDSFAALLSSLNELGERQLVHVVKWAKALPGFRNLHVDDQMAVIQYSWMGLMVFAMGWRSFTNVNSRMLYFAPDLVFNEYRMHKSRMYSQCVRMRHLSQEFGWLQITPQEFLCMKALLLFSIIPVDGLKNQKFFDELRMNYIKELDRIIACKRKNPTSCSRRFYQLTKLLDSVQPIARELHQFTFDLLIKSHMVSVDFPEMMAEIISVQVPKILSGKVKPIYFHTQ
Chain of Estrogen receptor (Homo sapiens) (P03372 whole entry, looked up): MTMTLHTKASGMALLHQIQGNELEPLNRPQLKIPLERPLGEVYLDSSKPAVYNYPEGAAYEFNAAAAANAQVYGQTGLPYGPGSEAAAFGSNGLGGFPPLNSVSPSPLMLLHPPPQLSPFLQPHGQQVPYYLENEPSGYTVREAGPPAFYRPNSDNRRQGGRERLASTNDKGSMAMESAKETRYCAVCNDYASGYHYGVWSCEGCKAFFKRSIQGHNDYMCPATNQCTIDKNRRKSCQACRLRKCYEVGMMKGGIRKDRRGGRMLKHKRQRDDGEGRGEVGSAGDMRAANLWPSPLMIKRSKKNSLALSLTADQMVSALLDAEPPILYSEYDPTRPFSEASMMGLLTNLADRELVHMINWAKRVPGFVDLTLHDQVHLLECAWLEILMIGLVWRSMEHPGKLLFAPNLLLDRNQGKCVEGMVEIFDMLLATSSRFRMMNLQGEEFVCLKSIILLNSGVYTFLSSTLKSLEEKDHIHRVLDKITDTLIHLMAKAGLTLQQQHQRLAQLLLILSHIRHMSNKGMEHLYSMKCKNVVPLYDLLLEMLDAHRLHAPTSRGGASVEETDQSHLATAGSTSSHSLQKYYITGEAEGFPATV

Take `N#Cc1c(-c2ccc(Cl)cc2)[nH]c(C(F)(F)F)c1Br`: the Potency in experiment [1] was 770 nM (active); in [2], 24.3 µM (active); in experiment [4] it was 38.6 µM (active); in experiment [8], 4.33 µM (active); in experiment [9] it was 6.86 µM (active). In addition, the Potency entry in [3], in experiment [5], in [7], in experiment [10] and in experiment [11] was “inactive” each time. In [6], the call was inactive.

Regarding `CCCCCCCCCCCCCCCC[N+](C)(C)C`, the Potency in [1] was 3.72 µM (active) and 969 nM (active) and 298 nM (active); in experiment [12] it was 29.5 µM (active) and 48.6 µM (active) and 26.6 µM (active); in experiment [2] it was 9.34 µM (active) and 24.3 µM (active) and 11.9 µM (active); in experiment [10], “inactive and 54.9 µM (active)”; in [11], “inactive and 30.1 µM (active)”; in experiment [16] it was “inactive and 27.5 µM (active)”. The molecule was called inactive in experiment [6] and in [15]. Besides, the Potency entry in [7], in experiment [13] and in experiment [14] was “inactive” in each case.

On to `Nc1c(Oc2ccccc2)cc(O)c2c1C(=O)c1ccccc1C2=O`, for which the Potency entry in experiment [1], in [2], in experiment [3], in experiment [4], in experiment [14] and in experiment [17] was “inactive” in each case. The Potency result in experiment [8], in experiment [9], in experiment [18], in [10], in [11] and in experiment [16] was “inactive” each time. Also, the Potency in experiment [13] is 26.6 µM (active). For the same molecule, the molecule was classed as inactive in [15].

Turning to `C1CCC2CCCCC2C1` (configuration not stated), the Potency entry in experiment [1], in experiment [12], in experiment [2], in [5], in experiment [13] and in [14] was “inactive” throughout. Moreover, the Potency entry in [8], in experiment [9], in experiment [18], in [10] and in experiment [11] was “inactive” throughout. In addition, the outcome in experiment [15] was inactive.

With `CCCCCCCCCCCCBr`, the Potency result in experiment [1], in experiment [12], in experiment [5], in experiment [7], in [13] and in [14] was “inactive” throughout. Further, the Potency result in experiment [18], in experiment [10], in experiment [11] and in [16] was “inactive” in each case. Moreover, the Potency in [2] was 43.3 µM (active). Besides, the result in experiment [6] and in experiment [15] was inactive.

For `CC(=O)c1cc(C(C)(C)C)cc2c1CCC2(C)C`, the Potency result in [1], in [2], in [4], in [5], in experiment [13] and in [14] was “inactive” in each case. Further, the Potency entry in experiment [17], in experiment [8], in experiment [9], in experiment [18], in experiment [10] and in experiment [11] was “inactive” throughout. For the same molecule, the molecule was classed as inactive in [15].

Consider `CC(C)(O)c1cnn2c(-c3ccc(F)c(-c4c(F)cccc4C#N)c3)cnc2n1`, for which the results for the Potency in [1] and in [2] were 4330 nM (active) and 27.3 µM (active), respectively. For the same molecule, the Potency result in experiment [3], in experiment [4], in [7], in experiment [18], in experiment [10] and in [11] was “inactive” each time.

For `O=C(O)COc1nc(Cl)c(Cl)cc1Cl`, the Potency result in experiment [1], in experiment [12], in [4], in experiment [13], in experiment [18] and in [11] was “inactive” in each case. The Potency entry in experiment [16] is “inactive”. In addition, the outcome in experiment [6] was inactive. Further, in [9], the Potency is 27.9 µM (active).

`CN(CCCC(=O)c1cccnc1)N=O`: the Potency entry in experiment [1], in experiment [2], in [3], in experiment [4], in experiment [5] and in experiment [7] was “inactive” throughout. The Potency result in [13], in experiment [14], in [17], in [8], in experiment [9] and in [18] was “inactive” in each case. Moreover, the Potency entry in [10] and in [11] was “inactive” each time. The call in [6] and in [15] was inactive.
